# Source: the supplement of paper PMC12636033
# ± gives the standard deviation of the averaged measurements. Whole data set: some 33,000 sequences, median “E-score (rank enrichment, -0.5 to 0.5)” near -0.0043, cut for the highest 2% near 0.24. Many of the other results were omitted from the sample, so the highest values are more common in it than they were.
# Tested on: 2Sp-muMax20 (muMax20 with two 2,6-bis(methyl)pyridine Cys staples)
# Assay: PBM 8-mer E-score (E-score (rank enrichment, -0.5 to 0.5)); higher = stronger preferential binding
# Protocol: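 Protein binding microarray (universal PBM chip covering all 10-mers in fixed probe flanks) with chemically synthesized human Max(13-93) bHLH-LZ analogs (not full-length Max) bearing noncanonical residues (hArg, Tha, Aib, Nle at 65) and aromatic Cys staples. Read-out per 8-mer (and its reverse complement): E-score (rank-based enrichment, -0.5 to 0.5) and Z-score of median probe intensity.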
row,Sequence,PBM 8-mer E-score
1,ATAATATA,0.194 ± 0.04
2,AGGGTGGC,0.0126 ± 0.068
3,CCTACTAG,0.107 ± 0.023
4,TCATATAA,0.227 ± 0.045
5,CACGATCG,-0.0926 ± 0.084
6,CTACAAAA,0.0122 ± 0.043
7,ATAAAAAG,0.315 ± 0.0042
8,ACGAGGTC,0.0484 ± 0.023
9,CCCCGCCC,0.295 ± 0.048
10,CGTGACCA,0.1 ± 0.098
11,ACCGGTCC,-0.324 ± 0.028
12,CCCCCACA,-0.205 ± 0.084
13,CAAATTTC,0.236 ± 0.031
14,AGGGCGGA,-0.101 ± 0.0044
15,CGACTCCC,-0.0206 ± 0.024
16,CCCGCCAG,-0.131 ± 0.01
17,CCCACCGC,0.0543 ± 0.035
18,ATCGAGAA,0.0729 ± 0.041
19,CCCTTTTC,-0.0442 ± 0.061
20,CTTTACGA,-0.0477 ± 0.0036
21,ACACTATA,0.0551 ± 0.059
22,ACGCACAG,-0.104 ± 0.024
23,AATACAAC,0.221 ± 0.053
24,GAATACGC,0.0401 ± 0.069
25,TGAACGAA,0.0338 ± 0.048

row,Sequence,PBM 8-mer E-score
1,CCTTTTTA,-0.0668 ± 0.03
2,CCCCAAGA,0.144 ± 0.023
3,ATTGAAGG,-0.0238 ± 0.14
4,ATGTGTTG,0.254 ± 0.023
5,AATGTACG,0.0758 ± 0.021
6,CAACCCCC,-0.196 ± 0.022
7,ACATGTGG,0.364 ± 0.031
8,ATATTAGC,0.166 ± 0.0073
9,CCTTTCAC,0.0665 ± 0.067
10,TGGGGAAA,0.306 ± 0.022
11,ACAGATGG,0.0291 ± 0.022
12,CCGGCCGG,-0.229 ± 0.081
13,GCCAGAGC,-0.206 ± 0.099
14,ACCCTATA,-0.0592 ± 0.015
15,ATTATGTA,0.252 ± 0.063
16,CATATTAC,0.0498 ± 0.065
17,CGTTTCAA,-0.171 ± 0.036
18,TCATGCAA,0.219 ± 0.014
19,AGTATCAG,0.0699 ± 0.071
20,CAGCATGC,0.245 ± 0.055
21,ACCTACAG,0.0593 ± 0.044
22,CACGCCCG,0.0249 ± 0.038
23,CTATACTA,0.113 ± 0.12
24,ATAATCAG,0.304 ± 0.005
25,ATACGTAC,0.185 ± 0.07

row,Sequence,PBM 8-mer E-score
1,ACTGCCGC,-0.11 ± 0.0048
2,ATACTAGA,0.26 ± 0.055
3,ACATATAG,0.174 ± 0.031
4,ACATTATG,0.147 ± 0.1
5,AGACTCAA,-0.111 ± 0.022
6,CCACGCCC,0.0986 ± 0.0018
7,AACCTACT,-0.0133 ± 0.062
8,ATGTATAA,0.277 ± 0.046
9,CCACAGCA,0.0663 ± 0.031
10,GTATGCAC,0.075 ± 0.08
11,AAGCGCTC,0.0083 ± 0.034
12,CCACACTC,0.00608 ± 0.081
13,ATCATATG,0.138 ± 0.065
14,CCATGTGC,0.114 ± 0.025
15,GTCTAGTA,0.246 ± 0.021
16,ATATGATG,0.181 ± 0.031
17,TATTATCA,0.122 ± 0.025
18,AGCACGTC,-0.0658 ± 0.05
19,CAGCTGGC,0.00279 ± 0.062
20,TTAATTAA,0.303 ± 0.081
21,ATGGTAAT,0.0649 ± 0.056
22,ATATAAAC,0.315 ± 0.054
23,TGTGAAAA,0.289 ± 0.035
24,GCAGACGC,-0.0631 ± 0.015
25,GACCCATA,0.188 ± 0.032

row,Sequence,PBM 8-mer E-score
1,AATCCCAC,0.00653 ± 0.032
2,AAGACAGG,-0.106 ± 0.025
3,GTCCTTTA,-0.0713 ± 0.029
4,TATATAGA,0.166 ± 0.025
5,ACAGTTAG,0.074 ± 0.026
6,CGCAAGAC,-0.023 ± 0.0044
7,ATATAATG,0.235 ± 0.0039
8,CTCACGCA,0.12 ± 0.049
9,AACGTCTG,-0.086 ± 0.17
10,AATATAAT,0.22 ± 0.015
11,ATTATAGA,0.0771 ± 0.056
12,AATATATA,0.186 ± 0.0061
13,ATATAAAA,0.3008 ± 0.00046
14,ATAAAAAA,0.202 ± 0.038
15,ACGCTTCA,0.0519 ± 0.091
16,GACGTGCC,-0.0934 ± 0.065
17,TGGGGGAA,0.0001 ± 0.016
18,ATATCCCC,0.28 ± 0.028
19,CTGGTAGC,-0.131 ± 0.011
20,ATGGATGC,0.0345 ± 0.13
21,ACTGAGGG,-0.0464 ± 0.034
22,CTCTTCCC,-0.062 ± 0.011
23,GATCAGTA,0.141 ± 0.0015
24,CATGCTCG,0.116 ± 0.052
25,CTATAAAC,0.0618 ± 0.024

row,Sequence,PBM 8-mer E-score
1,ACCACGCG,0.363 ± 0.023
2,GCGGCCAC,-0.292 ± 0.061
3,AGGAACAT,-0.135 ± 0.031
4,GCTAGACC,-0.164 ± 0.049
5,ATCTGTTC,0.11 ± 0.068
6,GATTTTCC,-0.0716 ± 0.0054
7,ATAACGTG,0.293 ± 0.018
8,CATACCTA,0.0465 ± 0.0019
9,AACATGTA,0.2242 ± 0.0011
10,CATAATGG,0.153 ± 0.026
11,ATATAGGG,0.0694 ± 0.043
12,GCACATCC,0.0732 ± 0.072
13,CTTTTCAC,0.287 ± 0.021
14,CCAATCCA,0.00702 ± 0.16
15,ATATTCAT,0.299 ± 0.027
16,CCACGTGC,0.431 ± 0.00066
17,GATGGCTA,0.03 ± 0.092
18,CATGGCTC,0.0571 ± 0.018
19,CCACGTTA,0.252 ± 0.044
20,CCAGCCTC,-0.148 ± 0.047
21,ATCGATCA,0.0704 ± 0.044
22,CTAGCTGA,-0.0742 ± 0.045
23,AGGTAGAG,-0.122 ± 0.024
24,AGCACGTA,0.0888 ± 0.021
25,AAAGGGGT,0.123 ± 0.013

row,Sequence,PBM 8-mer E-score
1,ACTGAACG,-0.181 ± 0.086
2,ACCAGCGA,-0.0875 ± 0.13
3,ACTACTAG,0.261 ± 0.086
4,CCAACTCA,-0.0281 ± 0.11
5,ACGCTACA,0.161 ± 0.04
6,AATACATA,0.139 ± 0.0041
7,CCACGCGA,0.112 ± 0.0062
8,CTGTGATA,-0.0212 ± 0.031
9,CAGCATGA,0.131 ± 0.046
10,CTAAGCTA,-0.0343 ± 0.0085
11,GAAACATA,0.254 ± 0.015
12,GCCCACCA,0.078 ± 0.038
13,ATATCAGA,0.0984 ± 0.019
14,CACACGTG,0.384 ± 0.019
15,ATATACTA,0.285 ± 0.027
16,ATTATGTG,0.19 ± 0.015
17,ACTATAAG,0.147 ± 0.011
18,AGTCTCGA,0.0438 ± 0.016
19,ATCACATC,0.0931 ± 0.021
20,AAGCATGT,0.208 ± 0.059
21,GCACATAA,0.121 ± 0.02
22,AACACGTC,0.0953 ± 0.04
23,AACAATTC,0.166 ± 0.067
24,ACATAAAA,0.144 ± 0.037
25,AATGGGTA,0.0946 ± 0.14

row,Sequence,PBM 8-mer E-score
1,AATATTTA,0.282 ± 0.036
2,ACGGGTGC,-0.0393 ± 0.032
3,AAAATGAG,0.267 ± 0.012
4,CTCCCCAG,0.191 ± 0.064
5,GTCAAATA,0.163 ± 0.093
6,CGCATGCG,0.286 ± 0.02
7,CGCGCAGC,-0.126 ± 0.023
8,AGCGGATC,-0.0391 ± 0.022
9,ATGAAAGA,0.095 ± 0.12
10,TCATAGCA,0.159 ± 0.02
11,AATGCTGA,0.11 ± 0.11
12,TACTTCAA,0.243 ± 0.013
13,AGCATTAA,0.209 ± 0.0096
14,AACCCCAC,0.136 ± 0.032
15,GGATATTA,0.161 ± 0.084
16,GCTTAGCA,0.039 ± 0.11
17,AGCACATA,0.0303 ± 0.1
18,ACCCTCCT,-0.0498 ± 0.0072
19,CCCCACAC,0.229 ± 0.021
20,CCTAGTAG,0.00183 ± 0.043
21,ACCCGCCG,0.131 ± 0.01
22,CATATAAG,0.168 ± 0.061
23,AGGTGGTG,-0.104 ± 0.087
24,GTCTCGTA,-0.016 ± 0.023
25,CGAAACGA,-0.0544 ± 0.031

row,Sequence,PBM 8-mer E-score
1,CATATTTA,0.228 ± 0.01
2,CTATATCC,0.169 ± 0.018
3,AAATGATT,-0.0058 ± 0.064
4,CATAATAG,0.237 ± 0.028
5,ATGCGTAG,0.259 ± 0.071
6,TGTCTGAA,0.0107 ± 0.0037
7,AGTGTCGG,-0.166 ± 0.11
8,AACCCTTC,0.0889 ± 0.037
9,CTATATGA,0.145 ± 0.07
10,AGCAACAG,-0.0291 ± 0.074
11,AGCTTATA,0.249 ± 0.15
12,AATGTAAA,0.311 ± 0.014
13,AAACATGG,0.153 ± 0.0082
14,AAGTCAAA,0.0188 ± 0.0089
15,CCTCCCAA,0.0742 ± 0.037
16,AATCAGGA,0.0255 ± 0.037
17,GAAGGTCA,-0.106 ± 0.027
18,CTTTCGTC,-0.0338 ± 0.038
19,AAATCCCT,-0.0147 ± 0.019
20,CTCCCCCC,-0.0388 ± 0.051
21,CATAATAC,0.249 ± 0.028
22,CAACGTGG,0.0662 ± 0.077
23,ACATCATA,0.244 ± 0.064
24,CTCATGTA,0.0793 ± 0.033
25,CGCGAGGC,-0.0315 ± 0.0085

row,Sequence,PBM 8-mer E-score
1,ACTTCCGG,-0.229 ± 0.1
2,ATACTGAT,0.2387 ± 0.00027
3,CTCCATCA,0.0787 ± 0.11
4,CCCGTGGC,-0.328 ± 0.013
5,TCTATACA,0.111 ± 0.0021
6,CTGATGTA,-0.072 ± 0.074
7,ACCGGTAG,-0.253 ± 0.036
8,AGGGCGAA,-0.00371 ± 0.021
9,CTGCCCAA,-0.0288 ± 0.022
10,AGATCTTG,0.152 ± 0.051
11,GGGTGCAC,-0.0471 ± 0.01
12,TACCAACA,0.163 ± 0.027
13,AGCGTAAC,0.041 ± 0.14
14,GAACGCAC,-0.0274 ± 0.025
15,GCATAGTA,0.273 ± 0.032
16,ACACGCGG,0.181 ± 0.012
17,ACAATACC,0.273 ± 0.015
18,ACGTTATA,0.204 ± 0.072
19,CTCGTCTC,-0.0179 ± 0.03
20,ACTATTAA,0.157 ± 0.022
21,ACACGCGA,0.211 ± 0.037
